In the library only some 19% were active in any assay of this set; here they are far more common.
uPA generation – cell surface uPA generation inhibition. cell surface uPA generation assay, qHTS. Potency, µM (highest dose often 38.3 µM), actives largely listed as inhibitors. hit rate 0.31% among 330,000; active = well fitted inhibition curve with a large enough effect; inconclusive = small, poorly fitted or top-dose-only effect; inactive = no such curve, though single readings can be large or run the other way; tested in mouse RAW 264.7 cells; also: nearly all actives have a fitted effect of over 55% in size
DT40 TDP1 no CPT – qHTS for Inhibitors of human tyrosyl-DNA phosphodiesterase 1 (TDP1): qHTS in cells in absence of CPT. hit rate 15% among 420,000. DT40 Tdp1-/- hTDP1 cells, no CPT, ATP luminescence, 48 h. Potency, µM (doses to about 46.2 µM), actives largely listed as inhibitors; also: nearly all actives have a fitted effect of over 55% in size
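Growth kinetics read by CellTiter-Glo luminescence after ≥48 hr at 37 °C. Cells: DT40 Tdp1-/- stably carrying human TDP1, 400 per well, compound exposure in the absence of CPT (DMSO vehicle).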
IL-1B inflam inh – inhibitors of inflammasome signaling (IL-1 beta secretion); THP-1 LPS/ATP IL-1B secretion, AlphaLISA, 16 h; active compounds read low; activity change, % at 57.5 µM; hit rate 4.7% among 360,000; AID 743279; in the data active = activity change below about -50%; inconclusive = mostly about -30% to -49%
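THP-1 cells pretreated 1 hr with compounds (up to 57.5 uM final), then stimulated with LPS (250 ng/mL final) plus ATP (1.25 mM final); secreted IL-1B measured by AlphaLISA after 16 hr, decreased signal indicating inhibition.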
HT1080NT lethal – kills 2HG-producing HT-1080-NT fibrosarcoma cells. HT-1080-NT fibrosarcoma viability, CellTiter-Glo ATP luminescence, 48 h. Potency, µM (doses to about 46.1 µM), usual class: cytotoxic. hit rate 1.6% among 360,000. AID 686970;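 also: NT is the 2HG producing partner of a matched IDH1 knockdown line; nearly all actives have a fitted effect of over 55% in size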
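HT-1080-NT fibrosarcoma cells (2HG-overproducing), 750 cells/well in RPMI with 5% FBS, dosed after 2 h and incubated 48 h at 37C. CellTiter-Glo luminescence normalized to DMSO and no-cell wells; concentration-response curves fitted and classed.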
HT1080 IDH1KD tx – HT-1080 IDH1 knockdown cell toxicity (counter line); HT-1080 IDH1 knockdown viability, ATP luminescence, 48 h; hit rate 2% among 360,000; Potency, µM (doses to about 46.1 µM), usual class: cytotoxic
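Assay cells: HT-1080 with IDH1 knockdown, 750 per well, RPMI/5% FBS. Exposure: 48 h at 37 °C following 2 h pre-incubation. Read: CellTiter-Glo luminescence; fitted concentration-response, curve class assigned.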
DT40 TDP1 CPT – growth inhibition of DT40 Tdp1-/-;hTDP1 cells with camptothecin (screen for TDP1 inhibitors); chicken DT40 Tdp1-/-;hTDP1 cells + 20 nM CPT, ATP luminescence, 48 h; Potency, µM (series often up to 46.2 µM), actives largely listed as inhibitors; hit rate 12% among 420,000; also: nearly all actives have a fitted effect of over 55% in size
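Chicken DT40 Tdp1-/- cells stably complemented with human TDP1 were seeded at 400 cells/well in medium containing 20 nM camptothecin, exposed to pin-transferred compounds, and grown at 37 °C for at least 48 hr. Viability was read as ATP luminescence.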
Numbers stand for hits; 0 = inactive; ? = inconclusive; - = no result shown; [ ] = dose if it differs, or a comment. Unless noted, calls follow the shape of the dose curve; as a rule, active = well fitted curve in the direction sought with a large enough effect; inconclusive = small, poorly fitted or top-dose-only effect, or another doubt; inactive = no such curve, though single readings can be large; an effect the other way counts as inactive or inconclusive.

SMILES | uPA generation | DT40 TDP1 no CPT | IL-1B inflam inh | HT1080NT lethal | HT1080 IDH1KD tx | DT40 TDP1 CPT
O=C(Cc1ccccc1)N[C@@H](Cc1ccccc1)c1nc2ccccc2[nH]1 | 0 | 23µM | 0 | 0 | 0 | ?
CCCOCc1cc(CN2CCN(c3ccccc3OC)CC2)c(O)c2ncccc12 | - | 2.9µM | - | - | - | 4.6µM
CC1c2[nH]c3ccccc3c2CCN1C(=O)Nc1ccccc1 (stereo not drawn) | 0 | 23µM | 0 | ? | ? | 23µM
CSc1ccc(CCNC(=O)Cn2nc(C)n3c(cc4sccc43)c2=O)cc1 | - | 0 | - | - | - | 0
CC(NCCC(Cc1ccccc1)c1ccco1)c1ccccc1 (stereo not drawn) | 0 | ? | -59 | 0 | 0 | ?
Oc1ccc(C=Nc2cccc3ccccc23)c(O)c1 | 0 | 0 | 0 | 0 | ? | ?
COc1ccccc1-c1cnn2c(NC3CCCC3)cc(C)nc12 | 0 | 21µM | 0 | 0 | 0 | 29µM
COc1ccccc1-n1cc(CN2CCOc3ccc(CN4C[C@@H](C)O[C@@H](C)C4)cc3C2)cn1 | - | ? | - | - | - | 0[9.04 µM]
COc1ncc2ncc(=O)n(C3CC3)c2n1 | - | ? | - | - | - | 0
CCc1ccc(N2CC(C(=O)Nc3ccccc3N3CCCC3)CC2=O)cc1 (stereo not drawn) | - | 12µM | 0 | ? | ? | 12µM
COc1ccc2nc(NC(=O)CCn3cccc3)sc2c1 | 0 | 0 | 0 | 0 | ? | 0
Cc1ccc(C(=O)Nc2cc([N+](=O)[O-])ccc2F)s1 | 0 | 0 | 0 | 0 | 0 | 0
CCN(CC(=O)Nc1ccccc1OC)C(=O)CSCC(=O)Nc1cccc(C)c1 | 0 | 0 | 0 | 0 | 0 | 0
Cc1ccc(S(=O)(=O)Nc2ccc3nc(C)sc3c2)c(C)c1 | ? | 15µM | 0 | 0 | 0 | ?
CC(C)C(NS(=O)(=O)c1ccc2c(c1)oc(=O)n2C)C(=O)NCc1ccccc1 (stereo not drawn) | - | 0 | - | - | - | 0
C(=C\n1nnc2ccccc21)/c1ccc[nH]1 | 0 | 23.1µM | 0 | 0 | 0 | 18.4µM
Cc1cccc(Oc2sc(C(=O)c3ccccc3)c(N)c2C#N)c1C | 0 | ? | -62 | 0 | 0 | 0
CC(C)C[C@H](NC(=O)N1CCn2c1nc1ccccc12)C(=O)NCc1ccccc1 | 0 | ? | 0 | 0 | 0 | ?
CCOc1cc(N2CCOCC2)c(OCC)cc1NC(=O)c1ccco1 | - | 12µM | 0 | 0 | 0 | 0
Fc1ccc(Nc2nc(NCc3ccccc3)nc3ccsc23)cc1 | - | 9.2µM | ? | 21µM | 0 | 8.2µM
O=C(NCc1ccccc1)C1c2ccccc2OCC(=O)N1CC(F)(F)F (stereo not drawn) | - | 0 | 0 | 0 | 0 | 0
COc1ccc(C(=O)NCC(c2cccs2)N2CCc3ccccc32)c(OC)c1 (stereo not drawn) | ? | 14.6µM | 0 | 0 | 0 | ?
COc1ccc(N=c2ssnc2Cl)cc1 | 0 | 9.2µM | 0 | 0 | 0 | 7.3µM
COCCNc1nc(Oc2ccc(Cl)c(Cl)c2)c2sccc2n1 | - | 0 | 0 | 0 | 0 | ?
CCOC(=O)C1Nc2ccc(OC(F)(F)F)cc2C2C=CCC12 (stereo not drawn) | 0 | ? | 0 | 0 | 0 | ?
SMILES | uPA generation | DT40 TDP1 no CPT | IL-1B inflam inh | HT1080NT lethal | HT1080 IDH1KD tx | DT40 TDP1 CPT
Cc1ccc(-c2nc(C#N)c(N3CCC(C)CC3)o2)cc1 | 0 | ? | 0 | 0 | 0 | ?
Cc1cc(NC(=O)c2cccs2)ncc1NC(=O)C(C)(C)C | 0 | 0 | 0 | 0 | 0 | 0
O=C(CN(c1ccc2c(c1)OCCO2)S(=O)(=O)c1ccccc1)NCc1ccc(Cl)cc1 | 0 | ? | 0 | 0 | 0 | ?
O=C(CSc1ncc2c(n1)-c1cc(Cl)ccc1N(Cc1ccccc1F)S2(=O)=O)Nc1cccc(C(F)(F)F)c1 | - | ? | - | - | - | 18µM
COc1ccc(Cn2nnnc2C(c2ccccn2)N2CCN(c3ccc(O)cc3)CC2)cc1 (stereo not drawn) | - | ? | - | - | - | 0
CCOC(=O)CSC1=C(C#N)C(=O)NC(c2ccc(OC)cc2)S1 (stereo not drawn) | 0 | 15µM | 0 | 0 | 0 | 15µM
CCOC(=O)c1cc(C#N)c(N2CCN(C(=O)c3ccccc3)CC2)nc1C(F)(F)F | 0 | ? | 0 | 0 | 0 | 0
CC(C)NC(=O)c1ccc(Cn2c(=O)c3cccn3c3cccnc32)cc1 | - | ? | - | - | - | 0
NCC1O[C@@H](OC2C(N)C[C@H](N)[C@@H](O[C@H]3OC(CO)C(O)C(N)C3O)C2O)C(O)C(O)C1O (stereo partly drawn) | - | 0 | - | - | - | 0
COc1ccc(C(=O)NCC2Cc3cccc(-c4ccc(S(C)(=O)=O)cc4)c3O2)c(OC)n1 (stereo not drawn) | - | 0 | - | - | - | 0[9.04 µM]
COc1ccc(C(NC(=O)c2ccc(-c3ccccc3)cc2)c2ccccc2)cc1 (stereo not drawn) | 0 | 13µM | 0 | 0 | 0 | 13µM
COc1cc(-c2cc(C)c3cccc(OC)c3n2)cc2c1OCCN(C(=O)Cn1nc(C)cc1C)C2 | - | 0 | - | - | - | 0[9.04 µM]
COCc1cc(C)nc(NC2CC(C)(C)NC(C)(C)C2)c1C#N | 0 | 0 | ? | 0 | 0 | 0
CCN(C(=O)CSc1nc2ccccc2c(=O)n1C(C)COC)C1CCS(=O)(=O)C1 (stereo not drawn) | 0 | 0 | 0 | 0 | 0 | 0
CC(CCc1ccccc1)NC(=O)CCc1cn(C)c2ccccc12 (stereo not drawn) | 0 | 18µM | -77 | 0 | 0 | 0
CCC(C)NC(=O)Cn1cnc2sc(C)c(S(=O)(=O)N3CCN(c4ccccc4OC)CC3)c2c1=O (stereo not drawn) | 0 | 0 | 0 | 0 | 0 | 0
O=C(c1nnsc1S(=O)c1ccc(Cl)cc1)N1CCOCC1 (stereo not drawn) | 0 | 0.82µM | -104 | 13µM | ? | 0.46µM
NC(=O)C1(Nc2ccc(Cl)cc2)CCCC1 | 0 | 0 | 0 | 0 | 0 | 0
O=C(O)C1=C(CSc2nnnn2CS(=O)(=O)O)CS[C@@H]2[C@H](NC(=O)[C@H](O)c3ccccc3)C(=O)N12 | - | 0 | - | - | - | 0
O=c1sc2ccccc2c(=O)n1Cc1ccccc1F | 0 | 0 | 0 | 0 | 0 | 0
CCOC(=O)c1cnc2c(ccc3ccccc32)c1Nc1ccccc1OCC | - | 0 | - | - | - | 0
CCCOc1ccc(C2c3c(-c4ccccc4O)n[nH]c3C(=O)N2CCc2ccccc2)cc1OCC (stereo not drawn) | - | 13µM | - | - | - | 11.6µM
Cc1ccc2nc(/C(C#N)=C/c3cccc(Br)c3)[nH]c2c1 | - | 16µM | - | - | - | 15µM
Cc1nn(-c2ccccc2)c2sc(C(=O)N3CCc4ccccc4C3)cc12 | 0 | 23µM | ? | 0 | ? | ?
CC(C)(C)N1C(=O)c2ccccc2NC(=O)C1C(=O)NCCc1ccccc1 (stereo not drawn) | - | ? | 0 | 0 | 0 | 0
Cc1cccc2sc(N(CCCN(C)C)C(=O)c3nc4ccccc4s3)nc12 | 0 | 13µM | 0 | 0 | 0 | 13µM
Cc1ccccc1N1CCN(C2CCCN(C(=O)c3ccccn3)C2)CC1 (stereo not drawn) | ? | 25.9µM | 0 | 0 | 0 | 0
